Measured values from PubChem BioAssay (NCATS).
Results filed as inconclusive are left out. The source made the active and inactive calls. Unless noted, the call rests on the fitted dose curve; in most records, active means well fitted curve in the direction sought with a large enough effect; inconclusive means small, poorly fitted or top-dose-only effect, or another doubt; inactive means no such curve, though single readings can be large; an effect the other way counts as inactive or inconclusive.

What was measured:
[1] = qHTS to identify inhibitors of the type 1 interferon - major histocompatibility complex class I in skeletal muscle: primary screen against the NCATS Pharmaceutical Collection (AID 1347407);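 further: luminescence of HiBiT knocked into endogenous HLA-B as interferon-induced MHC class I level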
In short: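 Luminescence from HiBiT-tagged endogenous HLA-B*08:01 served as the read-out of IFN-beta-induced MHC class I in CRISPR-engineered C25cl48 myoblasts. Cells received 4 ng/ml IFN-beta plus compound (high final 46 uM, […]) for 24 h.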

[2] = molecular target: Protein phosphatase 1D (Homo sapiens) (UniProt O15297); test: RapidFire Mass Spectrometry qHTS Assay for Modulators of WT P53-Induced Phosphatase 1 (WIP1) (AID 1347424);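 further: amount of dephosphorylated VEPPL-S-QETFS peptide product formed by WIP1; series mostly up to about 63 µM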
In short: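 WIP1 (10 nM final) was preincubated 1 h at room temperature with compounds in Tris-HCl pH 7.5, 30 mM MgCl2, TCEP, EGTA, BSA; 2 uM VEPPL-pS-QETFS phosphopeptide was added for 5 min, quenched with formic acid, and dephosphorylated product quantified by RapidFire MS.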

[3] = Primary qHTS for inhibitors of La Crosse Virus (LACV) - induced cell death in SH-SY5Y cells (AID 1508616);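 further: top concentration of the series differs between compounds; higher means more rescue of cells from virus-induced death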
In short: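 Luminescent ATP readout (ATPLite 1step, 5 min room temperature) measured rescue from LACV-induced death after 6 days of infection at 0.01 MOI; normalized to infected DMSO wells and uninfected DMSO wells.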

[4] = molecular target: Calcium and integrin-binding protein 1 (Homo sapiens) (UniProt Q99828); test: Primary qHTS for Identification of Calcium Integrin Binding Protein 1 (CIB1) Competitor (AID 1508620);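 further: GST tagged CIB1 binding a fluorescein labelled alphaIIb integrin peptide tracer; top concentration of the series differs between compounds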
In short: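 Fluorescence polarization competition: CIB1-GST (1 uM final) preincubated with compound 15 min at room temperature, then FITC-labeled alphaIIb peptide (100 nM final) added for another 15 min. Polarization read at Ex 480/Em 540.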

[5] = A High-Content qHTS Against Drug Library for the Identification of Small Molecules that Inhibit DYT1 Early Onset Primary Dystonia-Associated Cell Pathology (AID 1645839; calls by dose curve; further: series mostly up to about 46 µM)
In short: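 Readout: %pathology, the punctate EGFP-TorsinA distribution from imaging, as the primary channel and cell count as the toxicity counterscreen. HEK293 Flp-In cells expressing delE TorsinA were induced with tetracycline and treated with compound for 48 h.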

[6] = Primary qHTS for small molecule stabilizers of the endoplasmic reticulum resident proteome: Secreted ER Calcium Modulated Protein (SERCaMP) assay (AID 1508630)
In short: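 GLuc-SERCaMP-expressing SH-SY5Y cells, pretreated 16 h with compound, are challenged with thapsigargin to empty ER calcium stores; after 4 h, coelenterazine is added directly to the medium and luminescence is imaged.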

[7] = molecular target: Protein phosphatase 1D (Homo sapiens) (UniProt O15297); test: Rhodamine-PBP qHTS Assay for Modulators of WT P53-Induced Phosphatase 1 (WIP1) (AID 1347425)
In short: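 5 nM WIP1 + 10 uM Rh-PBP, 50 mM Tris pH 7.5, 30 mM MgCl2, 1 mM TCEP, 0.1 mM EGTA, BSA; cpds pinned, 1 hr RT; + 10 uM phosphopeptide; fluorescence 1-min reads x 11 min; delta = f1 - f0.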

[8] = molecular target: Calcium and integrin-binding protein 1 (Homo sapiens) (UniProt Q99828); test: Confirmatory qHTS for Identification of Calcium Integrin Binding Protein 1 (CIB1) Competitor (AID 1508617); further: nearly all actives have a fitted effect of over 65% in size
In short: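 Confirmatory qHTS measures displacement of a FITC-alphaIIb peptide (100 nM) from CIB1-GST (1 uM) by fluorescence polarization. Calcium-containing HEPES buffer, pH 7.4; two 15 min room-temperature incubations.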

Measured: Potency

Chain of Protein phosphatase 1D (Homo sapiens) (O15297 whole entry, looked up): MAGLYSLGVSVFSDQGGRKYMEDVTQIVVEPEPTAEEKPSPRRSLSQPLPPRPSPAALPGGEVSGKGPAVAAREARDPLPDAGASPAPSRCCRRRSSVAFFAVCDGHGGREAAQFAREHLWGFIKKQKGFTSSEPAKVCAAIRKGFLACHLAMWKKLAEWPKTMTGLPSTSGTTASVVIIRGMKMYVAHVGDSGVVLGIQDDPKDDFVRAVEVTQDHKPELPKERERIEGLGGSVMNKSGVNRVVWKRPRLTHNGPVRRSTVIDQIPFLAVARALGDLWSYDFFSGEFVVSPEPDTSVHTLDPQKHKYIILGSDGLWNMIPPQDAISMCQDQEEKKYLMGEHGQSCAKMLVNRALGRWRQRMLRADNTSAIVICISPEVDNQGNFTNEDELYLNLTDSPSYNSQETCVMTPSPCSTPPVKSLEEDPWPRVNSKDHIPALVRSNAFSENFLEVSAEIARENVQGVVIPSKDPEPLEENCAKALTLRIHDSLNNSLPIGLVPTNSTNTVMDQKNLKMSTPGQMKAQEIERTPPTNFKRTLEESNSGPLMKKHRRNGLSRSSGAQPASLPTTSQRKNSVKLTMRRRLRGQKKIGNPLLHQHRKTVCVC
Chain of Calcium and integrin-binding protein 1 (Homo sapiens) (Q99828 whole entry, looked up): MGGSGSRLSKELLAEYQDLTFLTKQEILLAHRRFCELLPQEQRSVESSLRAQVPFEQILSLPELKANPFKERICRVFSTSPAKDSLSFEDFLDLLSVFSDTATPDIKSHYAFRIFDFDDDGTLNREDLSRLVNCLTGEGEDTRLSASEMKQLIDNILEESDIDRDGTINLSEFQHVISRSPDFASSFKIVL

N[C@@H](CSCCCO)C(=O)O
inactive: [1] | [2] | [3] | [4] | [5]

Nc1ccc(S(=O)(=O)Nc2ccccc2)cc1
inactive: [1] | [2] | [3] | [4] | [6]

CN(C)CCN(Cc1ccccc1)c1ccccn1
not listed: [3] | [8]
inactive: all other assays above

CN1[C@@H]2CC(OC(=O)[C@H](CO)c3ccccc3)C[C@H]1[C@@H]1O[C@@H]12 (stereo partly drawn)
inactive: [1] | [2] | [7] | [5]

NC(CSCC(=O)O)C(=O)O (stereo not drawn)
inactive: [1] | [2] | [3] | [4] | [6]

O=C(Oc1ccccc1C(=O)O)c1ccccc1O
not listed: [7] | [8]
inactive: all other assays above

CCCCC/C(C=O)=C\c1ccccc1
inactive: [1] | [2] | [3] | [4] | [5]

CC(=O)NC(Cc1ccccc1)C(=O)O (stereo not drawn)
not listed: [7]
inactive: all other assays above

NS(=O)(=O)c1cc2c(cc1C(F)(F)F)NC(Cc1ccccc1)NS2(=O)=O (stereo not drawn)
not listed: [3] | [8]
inactive: all other assays above

CCOC(=O)[C@H](CCc1ccccc1)N[C@@H](C)C(=O)N1C(=O)N(C)C[C@H]1C(=O)O
inactive: [1] | [2] | [3] | [4]
